# Test results published in PubChem BioAssay (NCI).
# The panel holds about 79,000 compounds, 15% with a hit somewhere; the sample as a whole holds those more often. A number with no mark means an inactive call. Cut-off read from the data, not from the text of the source: active = growth inhibition above about 70%; inactive = the rest.
# Test: NCI Yeast Anticancer Drug Screen. Data for the mlh1 rad18 strain (AID 175)
# Settings: S. cerevisiae mlh1 rad18 strain growth inhibition; at 50.0 µM; hits give high values
# How it was run: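 Steps: expose repair-defective yeast to compound; measure growth; express inhibition against vehicle-treated controls.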
row,SMILES,growth inhibition
1,CC1CNC(=S)O1 (stereo not given),-16.7%
2,COc1ccccc1/C=N\NC(C)=O,-14.7%
3,CC(C)(C)OC(=O)NCCc1ccc(N)cc1,-10.2%
4,COc1cc(-c2ccccc2)c(OC)cc1CCl,20%
5,C=CCN1C(=O)c2ccccc2C1=O,21.6%
6,CC(=O)Nc1ccc(F)c([N+](=O)[O-])c1,5.7%
7,O=C(CCC(=O)OCCCl)OCCCl,-7.45%
8,Cc1nc2ccc(Cl)c(Cl)c2s1,-10.4%
9,CSc1nc(=S)c2[nH]c(=S)[nH]c2[nH]1,4.05%
10,N#CC(/C(CCCC(=O)Nc1cccc([N+](=O)[O-])c1)=N/NC(=O)c1cc2ccccc2cc1O)c1ccccc1 (stereo not given),38%
11,CCn1c(=O)c(C#N)c2n(CC)c3cc(C)c(C)cc3n2c1=O,-20.4%
12,Cc1cccc(C)c1/[N+]([O-])=C/c1cccc([N+](=O)[O-])c1,-2.25%
13,CC(=O)CCCCO,-18.1%
14,Cc1ccc(S(=O)(=O)n2ccnc2)cc1,-25.9%
15,CCCCCCCCC(C)(C)O,-4.45%
16,Cc1ccc(C(=O)OCc2ccccc2CN2CCCCC2)cc1,2.1%
17,COc1cc(NC(C)CCCN)c2nccc(C)c2c1 (stereo not given),-36.9%
18,N#CC(C(=O)C(=O)Nc1cccc(C(F)(F)F)c1)c1c(Cl)cccc1Cl (stereo not given),2.15%
19,COC(=O)[C@]1(C)CCCn2c(=O)n(-c3ccccc3)c(=O)n21,-21.6%
20,CC1(C)Cc2ccccc2C(C)(Cl)C(=O)N1 (stereo not given),17.8%

row,SMILES,growth inhibition
1,CC(=O)Oc1cc(C)c(OC(C)=O)c(C)c1C,6.3%
2,COCn1cnc2c(F)ncnc21,-3.1%
3,CCOC(=O)N1C(c2ccccc2)N(c2ccccc2)C(c2ccccc2)N1C(=O)OCC (stereo not given),14.8%
4,CSC1(SC)CCCCCCCCCCC1,-29.4%
5,Cc1ccc(C(O)(c2ccc(C)cc2)C2CCCCC2=C(c2ccccc2)c2ccccc2)cc1 (stereo not given),15.2%
6,COc1cc(C(O)C(CO)Oc2c(OC)cc(C3OCC4C(c5cc(OC)c(O)c(OC)c5)OCC34)cc2OC)ccc1O (stereo not given),15.2%
7,Oc1ccc2ccccc2c1C(c1ccccc1)N1CCOCC1 (stereo not given),-15.2%
8,C/C=C/C(=O)OCCOc1ccccc1-c1ccccc1,20.1%
9,O=C(NCCO)c1ccc(Cl)cc1,-44.5%
10,COc1ccc(CCN=Cc2ccc(Cl)cc2)cc1OC,-10.6%
11,Nc1cccc(N2N=C(C(=O)O)CC2=O)c1,-15.6%
12,CN(NC(=O)c1ccccc1)C(=O)c1ccccc1,3.75%
13,COC(=O)[C@]1(C)CCC[C@]2(C)c3ccc(C(C)=O)cc3C(=O)C[C@@H]12,-15.1%
14,Cc1nc(C)c(N2CCN(Cc3ccccc3)CC2)c(=O)[nH]1,-52.9%
15,NC1=NC(c2ccccc2)N=C(Nc2ccccc2)N1 (stereo not given),41.6%
16,OCC1OC(n2ncc3c(Nc4ccccc4)ncnc32)C(O)C1O (stereo not given),17.9%
17,CC(O)CCNC(c1ccccc1)C(O)c1ccccc1 (stereo not given),-0.85%
18,CCOP(=O)(OCC)/C(C#N)=C/c1cnc(-c2ccccc2)[nH]1,-34%
19,Cc1cc2ncn(C3OC(CO)C(O)C3O)c2cc1C (stereo not given),2.65%
20,Cc1cccc(NC(=O)CSc2nnc(Cc3ccccc3)o2)c1,-28.2%
